Reference: PubChem BioAssay (NCATS)
Inconclusive results are not listed. Active and inactive are the calls of the source. Unless noted, calls come from the whole dose curve; as a rule, active = well fitted curve in either direction with a large enough effect (not every such curve was filed as active); inconclusive = small, poorly fitted or top-dose-only effect, or another doubt; inactive = flat fitted curve, though single readings scatter.

What was measured:
[1] = AP1 Signaling Pathway (AID 357); details: ME-180 AP-1-bla reporter, EGF-induced, beta-lactamase ratio, 5 h; at 17.2 µM (top of the series) unless noted;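 note: ME-180 reporter cells stimulated with EGF at its EC50 level; % is set by controls: 0 for no effect and ±100 for the full control effect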
Outline: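 First, ME-180 AP-1-bla cells were cultured overnight at 37 °C in low-serum Opti-MEM. Next, titrated compounds with EC50 EGF were incubated 5 hours. Finally, CCF4 was added for 2.5 hours and the 460/530 nm ratio recorded.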

[2] = NFAT Signaling Pathway (AID 444); details: Jurkat NFAT-bla M1, carbachol, beta-lactamase ratio, 5 h; at 17.2 µM (top of the series) unless noted;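 note: carbachol stimulus at about its EC50 of 1 µM final; % is set by controls: 0 for no effect and ±100 for the full control effect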
Outline: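 Jurkat cells with NFAT-driven β-lactamase reporter and co-expressed M1 receptor, stimulated with carbachol (final 1 uM, ~EC50), compound titration, 5 h at 37 °C. CCF4 loaded 1 h at RT; 460/530 nm ratio gave %activity and AC50.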

[3] = Stat Signaling Pathway (AID 446);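 note: ME-180 cervical cancer cells given 40 pM IL-6 alongside compound; SIE-controlled beta-lactamase reporter measured as 460/530 nm FRET emission ratio; % is set by controls: 0 for no effect and ±100 for the full control effect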
Outline: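 Emission at 460 and 530 nm (excitation 405 nm) reports SIE-controlled beta-lactamase in ME-180 cells. Cells received compound with 40 pM IL-6 for 5 hrs at 37 C; data scaled between 300 pM IL-6 and 125 nM JAK-inhibitor controls.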

[4] = biological target: Glucocorticoid receptor (Homo sapiens) (UniProt P04150); experiment: GR-GFP Redistribution (AID 450;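 active = compounds whose dose series gives a full or clear partial fitted curve of increased nuclear translocation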; note: potency is the fitted concentration of half-maximal effect); details: U2OS GR-GFP nuclear translocation, laser cytometry, 2 h
Chain of Glucocorticoid receptor (Homo sapiens) (P04150 whole entry, looked up, the tested form may be a part): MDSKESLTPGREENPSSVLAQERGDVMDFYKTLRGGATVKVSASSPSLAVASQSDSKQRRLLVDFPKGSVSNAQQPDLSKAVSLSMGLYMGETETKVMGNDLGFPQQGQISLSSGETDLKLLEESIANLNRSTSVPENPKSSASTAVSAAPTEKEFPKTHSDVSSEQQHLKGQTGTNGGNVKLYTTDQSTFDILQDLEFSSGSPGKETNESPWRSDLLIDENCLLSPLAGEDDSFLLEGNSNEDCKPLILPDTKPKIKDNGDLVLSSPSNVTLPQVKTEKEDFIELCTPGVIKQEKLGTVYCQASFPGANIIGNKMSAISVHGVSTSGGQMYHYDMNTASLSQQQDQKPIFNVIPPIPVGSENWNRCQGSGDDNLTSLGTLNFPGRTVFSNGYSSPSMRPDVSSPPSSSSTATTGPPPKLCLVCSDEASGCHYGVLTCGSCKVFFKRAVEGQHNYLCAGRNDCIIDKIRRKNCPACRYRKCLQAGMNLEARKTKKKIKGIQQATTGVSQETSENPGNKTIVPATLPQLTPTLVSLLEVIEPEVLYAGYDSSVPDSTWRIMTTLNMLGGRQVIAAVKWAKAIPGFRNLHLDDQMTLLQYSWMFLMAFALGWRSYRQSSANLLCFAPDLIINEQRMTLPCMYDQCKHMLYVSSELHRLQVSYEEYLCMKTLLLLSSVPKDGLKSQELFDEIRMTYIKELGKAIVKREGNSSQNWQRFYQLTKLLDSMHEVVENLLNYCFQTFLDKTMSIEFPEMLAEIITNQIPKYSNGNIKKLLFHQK

[5] = biological target: Glucocorticoid receptor (Homo sapiens) (UniProt P04150); experiment: GR-EFC Redistribution (AID 451; calls by dose curve; note: potency is the fitted concentration of half-maximal effect); details: CHO-K1 GR-EFC translocation, beta-gal luminescence, 2 h
Outline: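 CHO-K1 cells expressing nuclear EA and GR-ED fragments of b-gal; compounds titrated up to 46 uM final, 2 h at 37 C. GR nuclear translocation read as complemented b-gal luminescence after 1 h RT detection.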

[6] = biological target: Mitogen-activated protein kinase 10 (Mus musculus) (UniProt Q61831); experiment: JNK3 AlphaScreen Assay (AID 530);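 note: kinase came from lysate of stimulated human HepG2 cells; signal reports phosphorylation of biotinylated GST-cJun 1-79 at Ser73 with 10 µM ATP; % is set by controls: 0 for no effect and ±100 for the full control effect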
Outline: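 HepG2 lysate (IL-1b/TNFa pre-activated) + biotin-GST-cJun 1-79 + anti-pSer73 cJun; cpd titration, 15 min RT; ATP 10 uM start; Tris pH 7.6, MgCl2, DTT, vanadate; beads in EDTA buffer; AlphaScreen.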

[7] = biological target: 3',5'-cyclic-AMP phosphodiesterase 4B (Homo sapiens) (UniProt Q07343); experiment: qHTS Assay for Inhibitors of PDE-IV (AID 607; active = well fitted activation curve with a large enough effect in the main read-out, with a control signal flat, not every such curve was filed as active; note: % of control where 0% means no effect)
Chain of 3',5'-cyclic-AMP phosphodiesterase 4B (Homo sapiens) (Q07343 whole entry, looked up): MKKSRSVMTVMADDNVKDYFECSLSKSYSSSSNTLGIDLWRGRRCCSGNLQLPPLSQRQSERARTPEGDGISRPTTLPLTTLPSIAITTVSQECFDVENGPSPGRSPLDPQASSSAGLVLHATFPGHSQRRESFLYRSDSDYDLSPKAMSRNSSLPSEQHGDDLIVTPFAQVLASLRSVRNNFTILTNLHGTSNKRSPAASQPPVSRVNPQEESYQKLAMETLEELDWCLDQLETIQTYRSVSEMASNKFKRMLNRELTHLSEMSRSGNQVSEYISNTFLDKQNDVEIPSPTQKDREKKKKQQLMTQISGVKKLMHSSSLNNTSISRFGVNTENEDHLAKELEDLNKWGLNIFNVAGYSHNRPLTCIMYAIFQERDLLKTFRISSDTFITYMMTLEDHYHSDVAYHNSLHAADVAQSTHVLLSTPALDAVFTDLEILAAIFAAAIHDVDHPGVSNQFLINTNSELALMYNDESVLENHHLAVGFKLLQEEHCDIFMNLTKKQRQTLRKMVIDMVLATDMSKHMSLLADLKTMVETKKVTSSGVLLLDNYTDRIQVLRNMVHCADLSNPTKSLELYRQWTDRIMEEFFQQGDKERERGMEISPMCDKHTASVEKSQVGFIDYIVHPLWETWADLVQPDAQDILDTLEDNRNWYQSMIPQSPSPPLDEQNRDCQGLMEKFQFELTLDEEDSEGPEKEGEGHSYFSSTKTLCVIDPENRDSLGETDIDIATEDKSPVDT
Outline: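 The readout is membrane depolarisation from a cAMP-sensing CNG channel, detected with a potential dye at ex 535/em 590. Cells were HEK293-derived (endogenous PDE-IV) at 1000 cells/well, titrated up to 22.9 uM final.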

[8] = biological target: Guanine nucleotide-binding protein G(i) subunit alpha-1 (Homo sapiens) (UniProt P63096); experiment: qHTS Assay for Inhibitors of RGS12 GoLoco Motif Activity (Green Fluorophore) (AID 879; active = well fitted curve in the direction sought with a large enough effect; an effect the other way counts as inactive or inconclusive;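 note: 0% = labeled peptide with Gαi1 and full inhibition = labeled peptide alone without protein; negative values mean loss of peptide binding seen as reduced polarization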)
Chain of Guanine nucleotide-binding protein G(i) subunit alpha-1 (Homo sapiens) (P63096 whole entry, looked up): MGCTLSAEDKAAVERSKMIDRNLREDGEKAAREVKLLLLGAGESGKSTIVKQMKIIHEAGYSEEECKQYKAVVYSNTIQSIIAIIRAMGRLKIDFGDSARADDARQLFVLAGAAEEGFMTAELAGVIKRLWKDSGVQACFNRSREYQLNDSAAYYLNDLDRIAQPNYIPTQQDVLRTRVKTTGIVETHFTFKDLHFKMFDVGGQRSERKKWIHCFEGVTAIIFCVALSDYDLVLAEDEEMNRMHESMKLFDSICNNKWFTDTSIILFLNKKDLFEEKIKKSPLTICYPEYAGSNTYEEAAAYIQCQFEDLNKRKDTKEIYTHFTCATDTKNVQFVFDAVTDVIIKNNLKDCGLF
Outline: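 A drop in FITC polarization marked displacement of the FITC-tagged RGS12 GoLoco peptide (10 nM) from Gαi1 (50 nM). Compounds were incubated 10 min at room temperature in Tris pH 7.5 buffer containing 150 mM NaCl, 0.1 mM GDP and 0.05% NP40; unlabeled peptide titration served as control.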

[9] = biological target: Muscarinic acetylcholine receptor M1 (Rattus norvegicus) (UniProt P08482); experiment: qHTS Assay for Antagonists of Acetylcholine Muscarinic M1 Receptor: Measurement of IP-One Response (AID 944; active = well fitted curve in the direction sought with a large enough effect; an effect the other way counts as inactive or inconclusive; note: nearly all actives have a fitted effect of over 75% in size)
Chain of Muscarinic acetylcholine receptor M1 (Rattus norvegicus) (P08482 whole entry, looked up): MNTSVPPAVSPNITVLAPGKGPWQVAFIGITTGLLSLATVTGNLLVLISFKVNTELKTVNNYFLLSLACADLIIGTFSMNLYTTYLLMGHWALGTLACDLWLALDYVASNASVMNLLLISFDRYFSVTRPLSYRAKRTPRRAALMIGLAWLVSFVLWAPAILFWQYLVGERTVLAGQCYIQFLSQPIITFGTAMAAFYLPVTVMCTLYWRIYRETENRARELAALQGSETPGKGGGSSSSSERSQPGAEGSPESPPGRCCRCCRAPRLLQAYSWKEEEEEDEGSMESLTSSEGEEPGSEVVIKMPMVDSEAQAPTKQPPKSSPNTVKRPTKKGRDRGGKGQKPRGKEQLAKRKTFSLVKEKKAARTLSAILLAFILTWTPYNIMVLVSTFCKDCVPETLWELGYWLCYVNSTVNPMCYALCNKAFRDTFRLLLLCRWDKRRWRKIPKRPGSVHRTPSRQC
Outline: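 Antagonism was measured as loss of carbachol-driven (EC80) IP1 accumulation in CHO cells carrying rat M1, using a homogeneous IP-One TR-FRET kit read at 620 and 665 nm.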

[10] = biological target: Pyruvate kinase PKM (Homo sapiens) (UniProt P14618); experiment: qHTS Assay for Activators of Human Muscle Pyruvate Kinase (AID 954; active = well fitted curve in the direction sought with a large enough effect, not every such curve was filed as active;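 note: 0% = uninhibited enzyme and -100% = no enzyme or full thiadiazolimine inhibition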)
Chain of Pyruvate kinase PKM (Homo sapiens) (P14618 whole entry, looked up): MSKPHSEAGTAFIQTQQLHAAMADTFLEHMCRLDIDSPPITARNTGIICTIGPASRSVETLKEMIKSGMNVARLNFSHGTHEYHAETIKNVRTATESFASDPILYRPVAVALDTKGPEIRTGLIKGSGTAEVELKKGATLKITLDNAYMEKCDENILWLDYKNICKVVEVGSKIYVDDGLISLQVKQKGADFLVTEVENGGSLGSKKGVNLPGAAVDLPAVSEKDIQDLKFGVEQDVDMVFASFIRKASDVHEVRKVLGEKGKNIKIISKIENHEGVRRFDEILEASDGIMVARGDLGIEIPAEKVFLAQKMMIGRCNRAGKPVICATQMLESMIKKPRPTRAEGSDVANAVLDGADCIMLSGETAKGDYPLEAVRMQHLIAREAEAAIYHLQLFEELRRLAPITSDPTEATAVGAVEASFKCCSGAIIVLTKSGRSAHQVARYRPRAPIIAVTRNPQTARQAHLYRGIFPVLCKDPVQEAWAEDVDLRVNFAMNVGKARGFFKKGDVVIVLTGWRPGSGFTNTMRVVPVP
Outline: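 PKM2, human, >95% pure, 0.1 nM; PEP 0.5 mM (Km), ADP 0.1 mM; 50 mM imidazole pH 7.2, 50 mM KCl, 0.01% Tween 20, 0.05% BSA; 1 h RT; luciferase luminescence readout.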

[11] = biological target: Alpha-galactosidase (Coffea arabica) (UniProt Q42656); experiment: Counterscreen for Glucocerebrosidase Inhibitors: qHTS Assay for Coffee Bean alpha-Galactosidase at pH 4.5 (AID 957; active = well fitted curve in the direction sought with a large enough effect; an effect the other way counts as inactive or inconclusive;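 note: plate controls were enzyme alone for no effect and no enzyme for full effect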)
Chain of Alpha-galactosidase (Coffea arabica) (Q42656 whole entry, looked up): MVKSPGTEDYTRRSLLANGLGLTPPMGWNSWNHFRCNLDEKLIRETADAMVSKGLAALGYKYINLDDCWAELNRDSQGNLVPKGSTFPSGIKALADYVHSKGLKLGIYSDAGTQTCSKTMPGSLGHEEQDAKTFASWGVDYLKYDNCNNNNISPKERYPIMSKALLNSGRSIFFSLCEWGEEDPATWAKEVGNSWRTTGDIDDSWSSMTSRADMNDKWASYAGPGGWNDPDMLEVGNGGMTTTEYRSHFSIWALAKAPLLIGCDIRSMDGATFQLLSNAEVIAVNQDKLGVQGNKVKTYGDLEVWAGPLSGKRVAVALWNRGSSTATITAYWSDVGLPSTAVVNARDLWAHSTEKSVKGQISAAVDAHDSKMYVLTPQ
Outline: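 Quantitative HTS of compounds (0.7 nM to 77 uM) against coffee bean alpha-galactosidase at pH 4.5, measuring 4-methylumbelliferone fluorescence released from 80 uM substrate.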

[12] = biological target: Alpha-galactosidase A (Homo sapiens) (UniProt P06280); experiment: Counterscreen for Glucocerebrosidase Inhibitors: qHTS Assay for Human alpha-Galactosidase at pH 4.5 (AID 992; active = well fitted curve in the direction sought with a large enough effect; an effect the other way counts as inactive or inconclusive; note: 0% is about no effect)
Chain of Alpha-galactosidase A (Homo sapiens) (P06280 whole entry, looked up): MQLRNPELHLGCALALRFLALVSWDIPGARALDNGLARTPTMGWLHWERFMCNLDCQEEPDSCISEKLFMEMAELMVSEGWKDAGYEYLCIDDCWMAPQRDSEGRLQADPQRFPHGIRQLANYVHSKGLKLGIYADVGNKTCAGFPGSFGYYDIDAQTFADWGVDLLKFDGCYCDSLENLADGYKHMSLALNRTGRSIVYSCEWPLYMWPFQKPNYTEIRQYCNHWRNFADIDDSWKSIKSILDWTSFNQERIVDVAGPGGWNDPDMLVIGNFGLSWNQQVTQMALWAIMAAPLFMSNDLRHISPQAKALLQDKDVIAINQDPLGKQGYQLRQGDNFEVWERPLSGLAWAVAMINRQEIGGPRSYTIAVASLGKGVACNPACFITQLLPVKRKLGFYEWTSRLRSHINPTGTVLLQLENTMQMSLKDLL
Outline: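 Fluorogenic 4-MU alpha-D-galactoside (80 uM) hydrolysis, 2 nM enzyme, pH 4.5 citrate buffer + 0.005% Tween-20; 20 min RT; NaOH/glycine pH 10 stop; Ex365/Em440. Compounds titrated 0.7 nM–77 uM; Hill-equation AC50.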

[13] = biological target: alpha-glucosidase (Oryza sativa, rice) (UniProt Q653V4); experiment: Counterscreen for Glucocerebrosidase Inhibitors: qHTS Assay for Rice alpha-Glucosidase at pH 5.0 (AID 997; active = well fitted curve in the direction sought with a large enough effect; an effect the other way counts as inactive or inconclusive;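 note: 0% = full activity with enzyme and -100% = basal without enzyme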)
Outline: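 Endpoint fluorogenic assay at pH 5.0: compounds (0.7 nM to 77 uM) titrated against 4 nM rice enzyme and 400 uM 4-MU-alpha-glucoside for 20 min at room temperature; NaOH/glycine stop, read ex 365/em 440 nm, Hill-fitted AC50.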

[14] = biological target: Alpha-galactosidase (Coffea arabica) (UniProt Q42656); experiment: Counterscreen for Glucocerebrosidase Inhibitors: qHTS Assay for Coffee Bean alpha-Galactosidase at pH 5.9 (AID 998; active = well fitted curve in the direction sought with a large enough effect; an effect the other way counts as inactive or inconclusive;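 note: plate controls were uninhibited enzyme for no effect and no-enzyme basal signal for full effect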)
Outline: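 Enzyme 2 nM + cpd (0.7 nM–77 uM titration) + 4-MU-alpha-Gal 80 uM, pH 5.9 citrate/Tween-20, RT 20 min, NaOH/glycine stop pH 10, fluor 365/440. Normalized to no-enzyme and full-activity controls; Hill-fit AC50.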

[15] = biological target: Ubiquitin carboxyl-terminal hydrolase 1 (Homo sapiens) (UniProt O94782); experiment: Inhibitors of USP1/UAF1: Pilot qHTS (AID 504865; active = well fitted curve in the direction sought with a large enough effect; an effect the other way counts as inactive or inconclusive;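 note: rhodamine fluorescence freed from ubiquitin-rhodamine substrate followed over time; top concentration of the series differs between compounds; % is set by controls: 0 for no effect and ±100 for the full control effect; nearly all actives have a fitted effect of over 35% in size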)
Chain of Ubiquitin carboxyl-terminal hydrolase 1 (Homo sapiens) (O94782 whole entry, looked up): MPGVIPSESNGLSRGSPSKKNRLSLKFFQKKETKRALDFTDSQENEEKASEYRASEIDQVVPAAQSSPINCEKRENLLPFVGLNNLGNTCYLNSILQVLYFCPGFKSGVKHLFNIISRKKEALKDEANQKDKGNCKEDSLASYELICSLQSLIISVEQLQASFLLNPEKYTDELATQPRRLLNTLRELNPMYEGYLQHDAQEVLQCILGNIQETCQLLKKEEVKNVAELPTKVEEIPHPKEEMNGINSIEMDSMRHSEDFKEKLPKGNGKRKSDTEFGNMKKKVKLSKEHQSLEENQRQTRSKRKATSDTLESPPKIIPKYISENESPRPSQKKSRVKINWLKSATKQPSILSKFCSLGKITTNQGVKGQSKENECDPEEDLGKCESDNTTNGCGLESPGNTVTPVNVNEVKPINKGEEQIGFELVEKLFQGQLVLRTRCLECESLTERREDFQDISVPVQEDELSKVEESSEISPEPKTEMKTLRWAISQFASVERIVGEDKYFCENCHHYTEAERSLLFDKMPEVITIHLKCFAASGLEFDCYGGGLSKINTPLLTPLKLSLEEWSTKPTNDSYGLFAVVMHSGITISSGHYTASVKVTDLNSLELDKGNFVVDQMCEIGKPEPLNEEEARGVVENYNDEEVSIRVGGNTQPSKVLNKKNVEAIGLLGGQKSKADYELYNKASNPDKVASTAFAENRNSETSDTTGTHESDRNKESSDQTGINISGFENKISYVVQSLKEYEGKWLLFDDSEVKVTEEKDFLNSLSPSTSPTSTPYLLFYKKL
Outline: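 USP1/UAF1 complex at 1 nM preincubated 15 min at room temperature with compound, then Ub-Rho substrate added at 150 nM final. Fluorescence (480/540 nm) read kinetically in 50 mM HEPES pH 7.8, 0.5 mM EDTA, 1 mM TCEP, 0.1 mg/ml BSA, 0.01% Tween-20.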

[16] = qHTS Assay for Identification of Small Molecule Agonists for Thrombopoietin (TPO) Signaling Pathway (AID 917; active = well fitted curve in the direction sought with a large enough effect; an effect the other way counts as inactive or inconclusive; note: % is set by controls: 0 for no effect and ±100 for the full control effect)
Outline: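 Stimulation at the TPO EC50 (26 pM final) was used to detect activators. Ba/F3 mouse cells bearing human TPO receptor and a luciferase reporter under the Glycoprotein IIb promoter were exposed to compounds for 24 hrs at 37 C.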

[17] = qHTS Assay for Identification of Small Molecule Agonists for Hypoxia Response Element Signaling Pathway (AID 914; active = well fitted activation curve with a large enough effect in the signal ratio, with a control signal flat, not every such curve was filed as active; the % refers to the signal ratio; note: % of control where 0% means no effect); details: ME-180 (cervical carcinoma) HRE-bla reporter, beta-lactamase ratio, CoCl2, 17 h; activation: stronger effect = higher value
Outline: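 HRE-bla ME-180 assay for agonist-like enhancement of an EC50 CoCl2 stimulus: 17 h at 37 degrees Celsius, CCF4 for 2.5 h, ratiometric 460/530 nm signal converted to %Activity and fitted to AC50.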

O=[N+]([O-])c1ccc(O[C@H]2O[C@@H](CO)[C@@H](O)[C@@H](O)[C@@H]2F)c([N+](=O)[O-])c1
inactive: activity change, negative = inhibition [1] -3.88% [at 38 µM] | activity change, negative = inhibition [2] 14.6% [at 38 µM] | outcome [3] | Potency [4] > 46 µM | Potency [5] > 46 µM | outcome [6] | outcome [7] | Potency [8] | Potency [9] | outcome [10] | outcome [11] | outcome [12] | outcome [13] | outcome [14]

C[C@H]1CCC/C=C/C2C[C@H](O)CC2[C@H](O)/C=C/C(=O)O1 (stereo partly specified)
inactive: activity change, negative = inhibition [1] 5.62% | outcome [3] | Potency [4] > 20.6 µM

CC(C)(O)[C@H]1[C@H]2OC(=O)[C@@H]1[C@]1(O)C[C@H]3O[C@]34C(=O)O[C@H]2[C@]14C (tested in a mixture with another compound)
inactive: activity change, negative = inhibition [1] 5.02% [at 38 µM] | activity change, negative = inhibition [2] -0.245% [at 38 µM] | outcome [3] | Potency [4] > 46 µM | Potency [5] > 46 µM | outcome [6] | outcome [7] | Potency [8] | Potency [9] | outcome [10] | outcome [11] | outcome [12] | outcome [13]

O=C1CC[C@]2(O)[C@H]3Cc4ccc(O)c5c4[C@@]2(CCN3CC2CC2)[C@@H]1O5
inactive: activity change, negative = inhibition [1] 3.41% | activity change, negative = inhibition [2] 9.93% | outcome [3] | outcome [6] | outcome [7] | Potency [15]

CCc1nc(N2CCNCC2)c(C#N)c2c1CSC(C)(C)C2
inactive: activity change, negative = inhibition [1] -1.4% | outcome [3] | Potency [4] > 20.6 µM

COC(=O)C(O)(c1ccc(NC(=O)c2ccco2)c(OC)c1)C(F)(F)F (stereo unspecified)
inactive: activity change, negative = inhibition [1] -12.5% | activity change, negative = inhibition [2] 4.31% | Potency [4] > 20.6 µM

CC[C@H](CO)NC(=O)[C@@H]1C=C2c3cccc4[nH]cc(c34)C[C@@H]2N(C)C1
inactive: activity change, negative = inhibition [1] 2.51% [at 38 µM] | activity change, negative = inhibition [2] -0.886% [at 38 µM] | outcome [3] | Potency [4] > 46 µM | Potency [5] > 46 µM | outcome [6] | outcome [7] | outcome [16] | outcome [10] | outcome [11] | outcome [12] | outcome [13] | outcome [14]

C=CCN1CC[C@]23c4c5ccc(O)c4O[C@@H]2C(=O)CC[C@@]3(O)[C@H]1C5
inactive: activity change, negative = inhibition [1] 3.28% [at 38 µM] | activity change, negative = inhibition [2] -0.768% [at 38 µM] | outcome [3] | outcome [7] | Potency [8] | outcome [16] | outcome [10] | outcome [11] | outcome [12] | outcome [13] | outcome [14]

O=C(CN1CCN(CCO)CC1)Nc1ccc(Cl)cc1C(=O)c1ccccc1
inactive: activity change, negative = inhibition [1] 3.2% | activity change, negative = inhibition [2] 5.95% | outcome [3] | Potency [4] > 20.6 µM | activation [17] 0.98%
